Among all 330,000 compounds or so, about 5,800 (1.8%) were called active.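 The calls were made as follows: active = inhibition above about 50% at the single tested dose (limit read from the data); inactive = the rest.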 Only a selection was taken, and actives are over-represented in it overall.

Sentrin-specific protease 6 (Homo sapiens), sequence (Q9GZR1 628-1112 limits assumed): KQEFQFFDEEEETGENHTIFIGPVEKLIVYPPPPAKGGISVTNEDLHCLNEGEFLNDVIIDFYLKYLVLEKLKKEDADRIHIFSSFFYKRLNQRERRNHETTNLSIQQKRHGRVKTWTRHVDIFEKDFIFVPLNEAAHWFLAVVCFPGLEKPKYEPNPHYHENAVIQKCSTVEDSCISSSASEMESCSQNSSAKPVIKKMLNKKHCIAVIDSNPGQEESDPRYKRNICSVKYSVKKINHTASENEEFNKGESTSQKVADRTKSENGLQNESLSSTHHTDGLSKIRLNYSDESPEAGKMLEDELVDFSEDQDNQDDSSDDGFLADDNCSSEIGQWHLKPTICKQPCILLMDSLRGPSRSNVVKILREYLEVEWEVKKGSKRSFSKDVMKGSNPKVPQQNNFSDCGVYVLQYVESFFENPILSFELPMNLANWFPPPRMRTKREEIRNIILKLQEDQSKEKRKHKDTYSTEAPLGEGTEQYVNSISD

This experiment addresses Sentrin-specific protease 6 (Homo sapiens) (UniProt Q9GZR1). Description: SENP6 protease inhibitors, primary screen, biochemical, luminescence, uHTS (AID 2599).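 Also: plate controls were DMSO wells with enzyme for no effect and DMSO wells lacking enzyme for full effect.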 Particulars: Recombinant SENP6 catalytic domain, aminoluciferin luminescence; at 10 µM; hits give high values.
The inhibition is the drop in the measured response relative to a control, in per cent. For `O=S(=O)(Nc1ccc2nc(N3CCOCC3)sc2c1)c1ccccc1`, the inhibition is -2.51% (inactive).
To `C=CCOc1ccc(/C=N/NC(=O)C(C)Sc2ccccn2)cc1OCC` (centres undefined) belongs -0.571% (inactive); to `O=C(NCc1ccncc1)C1CCN(C(=O)c2cccc(Cl)c2)CC1`, -3.02% (inactive).
To `COc1cc(C#Cc2ccc3cc(CCCO)oc(=O)c3c2)cc(OC)c1` belongs 74% (active).
With `CCOC(=O)C(NS(=O)(=O)c1ccc(C)cc1)(C(F)(F)F)P(=O)(OCC(C)C)OCC(C)C` (centres undefined), the inhibition was 8.36% (inactive).
In the case of `Clc1ccc(-n2nnnc2-c2cnc(-c3ccccn3)nc2-c2cccs2)cc1`, the inhibition is 1.6% (inactive).
To `O=C(CCNC(=O)c1ccc(Cl)cc1)NC1CCCc2ccccc21` (centres undefined) belongs 2% (inactive).
To `O=C(Nc1nc2ccc([N+](=O)[O-])cc2s1)c1ccncc1` belongs 91.5% (active); to `Cn1c(Nc2cccc(Cl)c2)nc2ccccc21`, 21.9% (inactive); to `COc1ccc(NC(=O)C2C3C=CC(C3)C2C(=O)NCc2ccccn2)c(OC)c1` (centres undefined), 10.4% (inactive).
Turning to `COc1c(Cl)cc(C(=O)Nc2ccc(Cl)cn2)cc1Cl`, the inhibition was 23.4% (inactive).
Then `O=C(Nc1nnc(SCc2ccccc2)s1)c1ccco1`, with 63% (active); and `COc1ccc(C(=O)C2CCCN(C(=O)c3cc(C)on3)C2)cc1F` (centres undefined), with 4.97% (inactive).
Then `Cc1nc(-c2ccc([N+](=O)[O-])cc2)c(-c2ccccc2)o1`, with -20.8% (inactive); and `COc1cccc(-n2c(=S)[nH]c3c(oc4ccccc43)c2=O)c1`, with -5.17% (inactive); and `Clc1ccc(C2=CSC3=Nc4cccc5cccc(c45)N23)cc1`, with 82.2% (active).
Then `COC(=O)C1=C(C)N(Cc2ccccc2)C(=NCCCOC(C)C)N[C@H]1c1ccccc1`, with -15.2% (inactive); and `CCCC1NC(=O)NC(C)=C1C(=O)OCC` (centres undefined), with -6.49% (inactive).
As for `CCCCCCSc1ccc(-c2nc3ccc(Cl)cn3c2NCc2ccccc2)cc1`, the inhibition is -0.449% (inactive).
To `Cc1ccc2cc3cc(C(=O)N4CCCCCC4)oc3nc2c1` belongs 57.1% (active).
Then `COc1ccc(-c2cn3cccnc3n2)cc1`, with -11.4% (inactive).
Then `O=C(CCC(=O)n1ncc2ccccc21)NCc1ccccc1Cl`, with 15.9% (inactive); and `CCn1c(SCC(=O)Nc2cccc(F)c2)nnc1-c1cc2cc(Br)ccc2o1`, with -0.574% (inactive).
`COc1ccc(CCNC(=O)COC(=O)Cc2ccccc2F)cc1`: the inhibition is 0.819% (inactive).
Then `CCOC(=O)CSc1nnc(-c2cccc(Br)c2)o1`, with -8.5% (inactive).
Then `O=C(Nc1ccc(F)cc1)c1cc2c(s1)CCCC2`, with 89% (active).
To `Cc1cc2c(cc1C)N(Cc1ccccc1)C1=NCCCN12` belongs -12.7% (inactive).
For `COCCCNC(=O)CN1CCN(Cc2ccccc2Cl)C1=O`, the inhibition is -5.23% (inactive).
To `COc1ccc(N2CCN(CCCNC(=O)C3CCN(S(=O)(=O)N4CCOCC4)CC3)CC2)cc1` belongs 8.09% (inactive); to `CCn1cc(-c2cc(C(=O)O)on2)c(C)n1`, 15.3% (inactive); to `CN(CCO)c1ccc(/C=N/Nc2nncc3ccccc23)cc1`, 96.7% (active).
Then `CCCc1ccc(OCCNC(=O)c2ccco2)cc1`, with 14.5% (inactive).
To `O=c1[nH]c(CN2CCOCC2)nc2cc(Cl)ccc12` belongs 0.886% (inactive).
`COC(=O)c1ccc(/C=C/c2c(-c3ccc(OC)cc3)sc3ccccc23)cc1`: the inhibition is 17.2% (inactive).
Then `Cc1c(C(=O)NC(C)C2CC3CCC2C3)cccc1[N+](=O)[O-]` (centres undefined), with -22.4% (inactive); and `Cc1ccc(NC(=O)c2sccc2C)cc1[N+](=O)[O-]`, with 82.7% (active).
Then `CCCN(CC(=O)Nc1ccccc1OC)C(=O)CCC(=O)c1ccc(F)cc1`, with -2.28% (inactive); and `Cc1nnc(NC(=O)/C=C/c2ccco2)s1`, with -18.6% (inactive).
To `Cc1ccc(NC(=O)CSc2nc(=O)n(CCN(C)C)c3c2CCCC3)c(C)c1` belongs -3.87% (inactive); to `COc1ccc(-c2cn3ccsc3n2)cc1`, 64% (active).
For `CC(OC(=O)C1CC(=O)N(Cc2ccccc2)C1)C(=O)Nc1ccccc1[N+](=O)[O-]` (centres undefined), the inhibition is -19.9% (inactive).
To `CCCNC(=S)NC1CC2CCCC(C1)N2CC(C)C` (centres undefined) belongs -7.92% (inactive); to `Cc1nc2nc(CSc3nc4ccccc4s3)cc(=O)n2[nH]1`, -34.9% (inactive); to `O=[N+]([O-])c1ccc2oc(-c3cccc(O)c3)nc2c1`, 65.4% (active).
For `Cc1ccccc1C(=O)N1CCN(c2ccc(NC(=O)c3cccs3)cc2)CC1`, the inhibition was -5.79% (inactive).
Turning to `O=C(NC(=S)N1CCc2ccccc21)c1ccco1`, the inhibition is 7.02% (inactive).
Turning to `CC1(C)O[C@@H]2[C@H](O1)[C@@H](COS(=O)(=O)O)O[C@H]2n1ccc(=O)[nH]c1=O`, the inhibition was -11.6% (inactive).
Then `COc1ccc(S(=O)(=O)N2CCC(C(=O)NCCC(=O)NCc3cccc(OC)c3)CC2)cc1`, with 0.176% (inactive).
To `O=C(Nc1nnc(CCOCCOCCc2nnc(NC(=O)c3ccco3)s2)s1)c1ccco1` belongs 14.7% (inactive); to `CCCCN(CC)C(=O)C1CCCN(S(=O)(=O)c2cccc3nsnc23)C1` (centres undefined), 8.83% (inactive).
To `C/C(=N\Nc1nc2ccccc2[nH]1)c1cccs1` belongs 60.7% (active).
On to `CN(C(=O)c1cccc(NC(=O)C2CCN(C(=O)OC(C)(C)C)CC2)c1)C1CCC1`, for which the inhibition is -7.07% (inactive).
To `CC1CCC(CN2CCN=C2N(C)C)CC1` (centres undefined) belongs -19.7% (inactive); to `CCCCCCc1cc2cc(-c3nnc(-c4ccccc4)o3)c(=O)oc2cc1O`, -12.7% (inactive).
To `Cc1ccc(S(=O)(=O)/N=C(\CN2CCOCC2)N2CCOCC2)cc1` belongs 12.4% (inactive); to `N#Cc1ccc(C2N=C(c3ccccc3)NO2)cc1` (centres undefined), 53% (active); to `CC(C)CCNC(=O)CC1C(=O)N(Cc2ccccc2)C(C)c2nc3ccccc3n21` (centres undefined), -1.07% (inactive).
Take `c1ccc(C2CCC(N3CCC(N4CCCCC4)CC3)CC2)cc1` (centres undefined): the inhibition was -12.6% (inactive).
Then `CCS(=O)(=O)c1ccc(C(=O)NC)c(Cl)c1Cl`, with 5.83% (inactive); and `COc1ccc(-c2noc(CNC(=O)C(C)Oc3ccccc3)n2)cc1` (centres undefined), with -14.5% (inactive).
To `CC/C(=N\NC(=O)c1ccccc1Cl)c1ccc(Br)s1` belongs 3.9% (inactive); to `Cc1cnc(CN(C)C(=O)C2CCC(=O)N(CCc3cccc(F)c3)C2)[nH]1` (centres undefined), 13.7% (inactive); to `COc1ccc(C(=O)Nc2ccc(C3(C#N)CCCC3)cc2)cc1OC`, 96.3% (active).
To `Cc1c(NC(=O)CSCc2ccccc2)cccc1C(=O)O` belongs 9.84% (inactive).

(Values after PubChem BioAssay AID2599 (Sanford-Burnham Center for Chemical Genomics, 2010).)
